Data on 16 molecules can be found in PubChem BioAssay (Tox21).

The nature of assay [1]: qHTS assay to identify small molecule agonists of the vitamin D receptor (VDR) signaling pathway - cell viability counter screen (AID 743224). Further: nearly all actives have a fitted effect of over 50% in size. Further: potency means the concentration at half of the fitted maximal effect. In a few lines: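 VDR-bla cell line, quantitative HTS format; 16 h compound incubation (37C, 5% CO2); ATP-based CellTiter-Glo luminescence measured in the reporter assay wells.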
On the technique in general: In qHTS, concentration-response curves come from the screen itself.

Assay [2] in a line: qHTS assay to identify small molecule agonists of the NFkB signaling pathway - cell viability counter screen (AID 1159515; calls by dose curve; further: on the % scale 0 is the no-effect control and ±100 the full control effect; nearly all actives have a fitted effect of over 55% in size). In a few lines:
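Viability in NFkB-bla ME-180 cells was measured by CellTiter-Glo luminescence, 30 min room temperature, in wells already treated 5 hr with compounds and read for reporter FRET.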

The nature of assay [3]: qHTS assay to identify small molecule antagonists of the retinoid-related orphan receptor gamma (ROR-gamma) signaling pathway - cell viability counter screen (AID 1159520). Further: nearly all actives have a fitted effect of over 50% in size. Further: potency means the concentration at half of the fitted maximal effect. An outline of the steps:
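Tet-on ROR gamma CHO cells (1,000/well) were plated 4 hr, given compounds in DMSO for 2 hr at 37 C, then induced with 1 uM final doxycycline for 16 hr. Viability was read as ATP by CellTiter-Glo luminescence after 30 min.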

Assay [4] has as its target Nuclear receptor ROR-gamma (Homo sapiens) (UniProt P51449). In words: qHTS assay to identify small molecule antagonists of the retinoid-related orphan receptor gamma (ROR-gamma) signaling pathway (AID 1159521; further: nearly all actives have a fitted effect of over 50% in size; further: potency means the concentration at half of the fitted maximal effect). An outline of the steps:
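Luminescence readout (ONE-Glo, 30 min RT) after 16 h doxycycline induction; loss of signal scored as antagonism. CHO cells with TET-inducible RORγ and RORE-LUC reporter; compounds added 2 h before 1 uM final doxycycline.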

The nature of assay [5]: qHTS assay to identify small molecule agonists of the AP-1 signaling pathway - cell viability counter screen (AID 1159525; calls by dose curve; further: nearly all actives have a fitted effect of over 55% in size). In a few lines: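 ME-180 AP-1-bla, 2500 cells/well, Opti-MEM + 0.5% dialyzed FBS; overnight 37 °C; cpd 15-pt titration, 5 h 37 °C; CellTiter-Glo 30 min RT; luminescence read; normalised to TOAB and DMSO controls.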
The nature of assay [6]: qHTS assay to identify small molecule agonists of the AP-1 signaling pathway (AID 1159526; calls by dose curve; further: on the % scale 0 is the no-effect control and ±100 the full control effect).
The nature of assay [7]: qHTS assay to identify small molecule antagonists of the retinoic acid receptor (RAR) signaling pathway (AID 1159552; further: on the % scale 0 is the no-effect control and ±100 the full control effect; nearly all actives have a fitted effect of over 50% in size). In a few lines:
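Luminescence from a RARE luciferase reporter in C3RL4 cells served as read-out. Cells received compounds together with 1 uM final retinol and incubated 6 hr at 37 C before detection reagent was added for 30 min at room temperature.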

Assay [8] in a line: qHTS assay to identify small molecule antagonists of the vitamin D receptor (VDR) signaling pathway - cell viability counter screen (AID 743225). An outline of the steps: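 Viability counter screen run in the same wells as the beta-lactamase reporter assay: HEK 293T VDR-UAS-bla cells, 16 h compound exposure at 37C with 3 nM (final) 1-alpha,25-dihydroxyvitamin D3. CellTiter-Glo luminescence, 30 min, room temperature.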

Assay [9] in a line: qHTS assay to identify small molecule agonists of the endoplasmic reticulum stress response signaling pathway (AID 1159516; active means well fitted activation curve with a large enough effect in the signal ratio in the repeat runs, not every such curve was filed as active; the % refers to the signal ratio; further: on the % scale 0 is the no-effect control and ±100 the full control effect). An outline of the steps:
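ER stress element reporter (bla) in HeLa. 1,500 cells/well, overnight attachment; 5 hr compound; 2 hr RT substrate; dual-emission fluorescence.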

Assay [10] is described as follows: qHTS assay to identify small molecule agonists of the endoplasmic reticulum stress response signaling pathway - cell viability counter screen (AID 1159517; calls by dose curve). An outline of the steps: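 Luminescence readout: CellTiter-Glo, 30 min RT, same wells as the ESRE-bla reporter read. HeLa ESRE-bla, 1,500 cells/well, o/n 37 C; cpd 5 hr 37 C/5% CO2.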
Assay [11] addresses Retinoic acid receptor RXR-alpha (Homo sapiens) (UniProt P19793). The assay is described as follows: qHTS assay to identify small molecule agonists of the RXR signaling pathway (AID 1159527; calls by dose curve; further: nearly all actives have a fitted effect of over 35% in size; further: potency means the concentration at half of the fitted maximal effect). In a few lines:
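Agonist mode; 9-cis retinoic acid positive control. HEK 293T UAS-bla reporter cells, 2% charcoal-stripped FBS, 16 hr compound exposure at 37 C/5% CO2. LiveBLAzer B/G FRET substrate 2 hr RT; ex 405, em 460/530 nm.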

Assay [12] is described as follows: qHTS assay to identify small molecule agonists of the RXR signaling pathway - cell viability counter screen (AID 1159529). An outline of the steps:
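Luminescence from CellTiter-Glo (30 min, RT) measured viability in the same wells as the beta-lactamase reporter readout. Cells: GeneBLAzer RXR-alpha HEK 293T, 2% charcoal-stripped FBS. Compound exposure 16 hr, 37 C.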

Assay [13] is described as follows: qHTS assay to identify small molecule antagonists of the retinoid acid receptor (RAR) signaling pathway - cell viability counter screen (AID 1159551). Further: on the % scale 0 is the no-effect control and ±100 the full control effect; nearly all actives have a fitted effect of over 35% in size. In a few lines: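 Following overnight attachment, C3RL4 reporter cells received DMSO-dissolved compounds and then retinol (1 uM final). Six hours later at 37 C, ATP content was measured by CellTiter-Glo luminescence.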

Assay [14] can be described thus: qHTS assay to identify small molecule agonists of the retinoic acid receptor (RAR) signaling pathway (AID 1159553). Further: on the % scale 0 is the no-effect control and ±100 the full control effect. The following applies: C3RL4 RARE luciferase reporter, agonist, 6 h; activation: at 73.3 µM (top of the series). An outline of the steps: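 Cell line C3RL4, RARE luciferase reporter. Treatment: compounds in DMSO, 6 hr, 37 C, 5% CO2, after overnight plating. Detection: luminescence, 30 min RT after reagent.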

The nature of assay [15]: qHTS assay to identify small molecule antagonists of the estrogen related receptor (ERR) signaling pathway - cell viability counter screen (AID 1224818).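 Further: viability measured after 17.5 h of compound exposure; on the % scale 0 is the no-effect control and ±100 the full control effect.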 An outline of the steps: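 Here, ERR cells are plated at 2,000 cells per well, allowed 6 h to attach, and treated with compounds in DMSO for 17.5 h at 37 C. CellTiter-Fluor is then added and fluorescence read after 30 min.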

Assay [16] in a line: qHTS assay to identify small molecule antagonists of the estrogen related receptor (ERR) signaling pathway (AID 1224819). An outline of the steps: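 LOPAC library screened for antagonism as reduced One-Glo luminescence in ERR reporter cells (2,000/well). Compounds were added after 6 h pre-incubation and left 18 h at 37C; reading followed a 30 min room-temperature reagent step.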

The nature of assay [17]: qHTS assay to identify small molecule agonists of the estrogen related receptor (ERR) signaling pathway (AID 1224820). Further: on the % scale 0 is the no-effect control and ±100 the full control effect. In a few lines:
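Quantitative HTS of the LOPAC library used NTP ERR reporter cells treated 18 h at 37 C. Signal is luminescence after One-Glo addition and a 30 min room-temperature incubation.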

Assay [18] deals with estrogen-related receptor alpha (ERRalpha) with PGC-1alpha coactivator, human. The assay is described as follows: qHTS assay to identify small molecule antagonists of the estrogen related receptor signaling pathway with the pleiotropic PPARgamma coactivator (PGC) (AID 1224821; calls by dose curve). An outline of the steps: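 Quantitative HTS for antagonism: PGC/ERR cells received compounds after 6 h attachment and were incubated 18 h at 37 C, with luminescence (One-Glo) as the endpoint.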

Records with an inconclusive call do not appear. A number with no mark means an inactive call. Calls of active or inactive are those of the source. Unless noted, the call rests on the fitted dose curve; in most records, active means well fitted curve in the direction sought with a large enough effect in the repeat runs; inconclusive means weak or mixed curves; inactive means no such curve, though single readings can be large; an effect the other way counts as inactive or inconclusive.

Retinoic acid receptor RXR-alpha (Homo sapiens), sequence (P19793 whole entry, looked up): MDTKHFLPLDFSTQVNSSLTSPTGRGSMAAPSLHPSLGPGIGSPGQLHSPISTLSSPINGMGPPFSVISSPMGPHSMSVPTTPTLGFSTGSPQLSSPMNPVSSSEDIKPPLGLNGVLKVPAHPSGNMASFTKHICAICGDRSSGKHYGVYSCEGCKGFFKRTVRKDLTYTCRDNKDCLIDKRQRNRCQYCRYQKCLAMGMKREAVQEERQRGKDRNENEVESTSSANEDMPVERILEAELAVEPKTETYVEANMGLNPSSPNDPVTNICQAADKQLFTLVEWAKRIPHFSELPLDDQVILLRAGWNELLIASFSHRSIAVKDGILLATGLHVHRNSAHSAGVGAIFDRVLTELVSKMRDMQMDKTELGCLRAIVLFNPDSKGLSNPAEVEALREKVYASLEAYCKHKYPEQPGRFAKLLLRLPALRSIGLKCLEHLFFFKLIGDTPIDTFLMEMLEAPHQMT

In the case of `Cc1cc(=O)c2c(O)c3c(O)cc(=O)c4c3c3c(cc(O)c1c23)C(C)(C)C=4O`, the results for the Potency in assay [1], in [3] and in [4] were 731 nM (active), 1640 nM (active) and 820 nM (active), respectively. Further, the Potency result in [2] is “inactive”. In [5], the viability change, negative = cytotoxic is 5.76% [at 15.8 µM]. For the same molecule, the activation in assay [6] is -0.228% [at 15.8 µM]. The activity, negative = inhibition in [7] is -5.37% [at 19 µM].
As to `CCCCN(CCN(CCCC)C(=O)N1CCOCC1)C(=O)N1CCOCC1`, the Potency in [1] is 33500 nM (active). Besides, the Potency entry in [8], in assay [9], in assay [10], in assay [3], in [5] and in assay [11] was “inactive” in each case. The Potency result in [12], in [13] and in assay [7] was “inactive” in each case.
Consider `O=C(Nc1cccc2c(=O)cc(-c3nn[nH]n3)oc12)c1ccc(OCCCCc2ccccc2)cc1`, for which the Potency entry in assay [2], in [10], in [3], in [11], in assay [12] and in assay [13] was “inactive” in each case. Moreover, the Potency entry in assay [7] and in assay [14] was “inactive” throughout.
In the case of `c1ccc2c(c1)CCc1ccccc1N2`, the Potency result in assay [1], in [8], in assay [10], in assay [3], in [4] and in assay [5] was “inactive” each time. Besides, the Potency result in assay [11], in [13], in assay [7] and in [14] was “inactive” each time.
`O=C1c2ccccc2C(=O)N1CCc1noc(-c2ccc(CN3CCCCCC3)s2)n1`: the Potency entry in assay [8], in assay [9], in [10], in assay [3], in assay [5] and in [6] was “inactive” in each case. The Potency entry in [12], in [13], in assay [7] and in [14] was “inactive” in each case.
Regarding `CC1(C)S[C@@H]2[C@H](NC(=O)C(c3ccccc3)S(=O)(=O)O)C(=O)N2[C@H]1C(=O)O` (stereo partly drawn), the Potency entry in [1], in assay [8], in assay [9], in [10], in assay [3] and in [4] was “inactive” in each case. Also, the Potency result in assay [5], in [6], in assay [11], in assay [12], in [13] and in [7] was “inactive” in each case. Moreover, the Potency entry in assay [14] was “inactive”.
In the case of `CC(=O)c1cc2ccccc2s1`, the Potency entry in assay [1], in assay [8], in [10], in assay [3], in assay [4] and in [5] was “inactive” throughout. In addition, the Potency result in assay [6], in [11], in assay [12], in assay [13], in assay [7] and in assay [14] was “inactive” each time.
Turning to `CO[C@]1(NC(=O)CSC(F)F)C(=O)N2C(C(=O)O)=C(CSc3nnnn3CCO)CO[C@H]21`, the Potency result in assay [1], in assay [8], in assay [2], in assay [3], in assay [5] and in assay [6] was “inactive” in each case. Also, the Potency result in [11], in assay [12], in assay [13], in assay [7] and in assay [14] was “inactive” each time.
For `CN(C)CCC=C1c2ccccc2C=Cc2ccccc21`, the Potency result in [1], in assay [9], in assay [10], in assay [3], in assay [4] and in assay [5] was “inactive” in each case. The Potency entry in assay [13] and in assay [14] was “inactive” each time. The molecule was classed as inactive in assay [15], in assay [16], in assay [17] and in assay [18].
For the molecule `CC(CO)CO`, the Potency entry in assay [1], in assay [8], in assay [2], in assay [3], in assay [4] and in assay [5] was “inactive” in each case. Moreover, the Potency result in [6], in [11], in [12], in assay [13], in [7] and in assay [14] was “inactive” in each case.
Take `CCCCCCCCOc1ccc(C(=O)O)cc1`: the Potency entry in assay [1], in assay [8], in [2], in [3], in assay [4] and in assay [5] was “inactive” each time. Also, the Potency entry in [6], in assay [12] and in assay [13] was “inactive” throughout. Further, the Potency in assay [11] is 19300 nM (active).
Regarding `CCOC(C)=O`, the Potency result in assay [1], in [8], in assay [10], in [3], in assay [4] and in [5] was “inactive” each time. In addition, the Potency entry in assay [6], in assay [11], in [12], in assay [13], in [7] and in assay [14] was “inactive” each time.
In the case of `O=C(/C=C/c1ccc(O)c(O)c1)O[C@@H]1C[C@@](OC(=O)/C=C/c2ccc(O)c(O)c2)(C(=O)O)C[C@@H](O)[C@@H]1O`, the Potency entry in assay [1], in [8], in assay [10], in assay [3], in assay [5] and in assay [6] was “inactive” throughout. Besides, the Potency result in [11], in assay [12], in assay [13], in [7] and in [14] was “inactive” each time.
In the case of `CCC(C)COC(=O)CC(C)C` (stereo not drawn), the Potency entry in [1], in [2], in assay [10], in assay [3], in assay [6] and in [13] was “inactive” each time. The Potency entry in assay [7] and in assay [14] was “inactive” throughout.
On to `COc1cc(C(=O)NCCCCCC(=O)O)cc(OC)c1OC`, for which the Potency entry in [1], in assay [8], in assay [9], in assay [10], in assay [3] and in [4] was “inactive” in each case. The Potency entry in assay [5], in assay [6], in assay [11], in [12], in assay [13] and in assay [7] was “inactive” each time. For the same molecule, the Potency result in assay [14] was “inactive”.
As for `COC(=O)CS`, the Potency entry in assay [1], in [8], in [2], in assay [3], in assay [4] and in assay [5] was “inactive” in each case. Further, the Potency entry in [12], in [13] and in [14] was “inactive” each time.
